Screening data: PubChem, National Center for Advancing Translational Sciences (NCATS)
This is one part of a sample in which hits are shown more often than they occur.
KDM5B inh = Primary screen for KDM5B Histone Demethylases FDH-coupled qHTS; Lysine-specific demethylase 5B (Homo sapiens), Q9UGL1; KDM5B demethylase, FDH-coupled NADH fluorescence (FDH is formaldehyde dehydrogenase); Potency, µM (doses to about 57.7 µM), most hits filed as inhibitors; actives 2.6% (n = 220,000); AID 1347165, 2019; active = well fitted inhibition curve with a large enough effect; note: 0% is about no effect; nearly all actives have a fitted effect of over 70% in size
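KDM5BΔAP (200 nM final) in 50 mM HEPES pH 7.5, 0.01% Tween-20 was preincubated 10 min at RT with compound over a concentration range. Substrate mix (H3K4me3 12.5 µM, α-KG 25 µM, Fe²⁺, ascorbate, NAD⁺, FDH) was added, and NADH fluorescence change over 30 min gave dose-response curves.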
Starred values were filed as active, the others as inactive; i = inactive. Potency is the fitted concentration of half-maximal effect.

SMILES	KDM5B inh
Cc1oc(-c2cccs2)nc1CC(=O)Nc1ccccc1OCC(F)(F)F	i
CSc1ccc(C(C)NC(=O)c2cccc(F)c2)cc1 (stereo not given)	i
Cc1ccc(CNC(=O)c2cc(-c3ccncc3)nc3ccccc23)cc1	i
COc1ccc(-c2cn3c(n2)CO[C@@H](CNC(C)=O)C3)cc1	i
O=C(CC(c1ccccc1)c1ccccc1F)NCc1cccnc1 (stereo not given)	i
Cc1cccc2c1ccn2CCC(=O)Nc1nnc(C2CC2)s1	i
Cc1ccccc1-c1nc(N2CCOCC2)cc2c1CN(CC1CC1)C2=O	35µM*
COC1CCN(C(=O)c2cnc3c(c2)N(C(=O)CCc2ccccc2)CCC3)CC1	i
Fc1cccc(CN2CCCC3(CCN(c4cnccn4)C3)C2)c1F (stereo not given)	28µM*
COc1ccc(CNC(=O)C=C(C)C)cc1	i
O=C1NC2(CCN(C(=O)c3ccccc3F)C2)Oc2ccccc21 (stereo not given)	i
Cc1cc(C(=O)COC(=O)c2ccccn2)c(C)n1Cc1ccccc1	i
Cc1cccc(C(=O)N2CCC(Oc3cccnc3)C2)c1 (stereo not given)	i
COc1ccc(-c2nnc(SCc3csc(Nc4ccccc4)n3)o2)cc1OC	i
Cn1cnc(S(=O)(=O)NCCc2noc(-c3ccccc3)n2)c1	i
CC(=O)NCCNC[C@@H]1C=C(C)[C@H](Cc2nnc(-c3ccc(C)cc3)o2)C[C@H]1C(C)C	i
COc1ccccc1CNC(=O)c1ccc2cn[nH]c2c1	i
COc1cccc(C2CC(N)C2)c1 (stereo not given)	i
CCc1cnc(N2CCC(COc3ccc4c(cnn4CCC(=O)O)c3)CC2)nc1	40µM*
Cc1ccc2c(Cl)c(C(=O)NC(C)c3ccncc3)sc2c1 (stereo not given)	i
COc1cccc(C(=O)N2CCc3nc(-c4ccccc4)nc(-c4ccc(Cl)cc4)c3C2)c1	i
Cc1cccc(-n2nc(-c3c(C)nc4scc(CC(=O)NC5CCCCC5)n4c3=O)cc2C)c1C	25µM*
O=C1CN(CC(=O)Nc2cc(Cl)cc(Cl)c2)CCN1	i
COc1ccc(-c2nc3scc(CCNC(=O)Cc4ccc(F)cc4)n3n2)cc1	i
Cc1nnn2c(C(=O)NCc3ccc(Cl)nc3)cccc12	35µM*
SMILES	KDM5B inh
O=C1CC(c2noc(-c3ccc4c(c3)OCO4)n2)CN1c1ccc(Cl)cc1 (stereo not given)	28µM*
Cc1cc2oc(=O)cc(COC(=O)Cc3n[nH]c(=O)c4ccccc34)c2cc1C(C)C	i
CCNC(=O)N1CCC(Cc2ncc(C)n2C2CC2)C1 (stereo not given)	i
C=CCNC(=O)CC1COc2ccc(C(=O)NCCOC)cc2N1C (stereo not given)	28µM*
Cc1ccc(C(=O)NC(Nc2ccc(Cl)cc2)C(Cl)(Cl)Cl)cc1 (stereo not given)	i
COC(=O)N(C)CC(=O)NC1CCCCC1C (stereo not given)	i
CCCN1CCN(C(=O)c2ccc(-c3ccc(N4CCCCC4)nc3)cc2)CC1	25µM*
O=C(Nc1ccc(-c2nnc3n2CCCC3)cc1)c1ccncc1	i
Cc1[nH]c2ccccc2c1C(=O)C(C)Cl (stereo not given)	i
COc1ccc(N2CC(C(=O)Nc3c(C)nn(C)c3C)CC2=O)cc1 (stereo not given)	i
Cc1cc2ccccc2n1CC(=O)N1CCCCCC1	i
Cc1ncccc1C(=O)N1CC(Oc2ccc(-c3nc(-c4ccccc4)no3)cc2)C1	i
O=C(Nc1oc2ccc(Cl)cc2c(=O)c1-c1ccc2c(c1)OCO2)c1ccccc1	i
Cc1cccc(C)c1NC(=O)NC(=O)c1ccc(Cl)cc1	i
CN(CCc1ccncc1)C(=O)c1cc(C2CC2)nc2ccccc12	i
CC(c1nc(-c2ccccc2)no1)N1CCc2ccccc2C1 (stereo not given)	i
COc1ccccc1NC(=O)c1cc(=O)c(OCc2ccc(Cl)cc2)co1	i
O=C(NCc1ccc(Cl)cc1)c1c[nH]c2ncccc12	i
Cc1cccc(C(=O)NCC(O)(c2ccccc2)C(F)(F)F)c1 (stereo not given)	i
CNC(=O)c1ccc2ccnn2c1	35µM*
CCc1ccc(NC(=O)c2nn(-c3ccc(F)cc3)c(=O)cc2OC)cc1	i
Cc1cccc(Cn2c(Sc3nncn3C)nc3c2c(=O)[nH]c(=O)n3C)c1	i
O=C(c1ccccc1OCC1CCCN(C2CCCCC2)C1)N1CCOCC1 (stereo not given)	i
Cc1oc2c(c1C(=O)NCc1cccnc1)CN(Cc1ccc(F)cc1)CC2	i
O=C(C1CC1)N1CCCC2(COc3ccccc3[S+](=O)([O-])N2)C1 (stereo not given)	i
SMILES	KDM5B inh
CCC(=O)NCC(c1ccc(Cl)cc1)N1CCN(C)CC1 (stereo not given)	i
CCn1nnc2cc(C(=O)Nc3nc(-c4ccc5c(c4)CCC(=O)N5)cs3)ccc21	i
Cc1ccc(-c2nccn3cc(C(=O)NCC(C)C)nc23)cc1	i
COc1ncccc1-c1cc2c(ccn2CC2CCN(C)CC2)c(N2CCOCC2)n1	25µM*
COc1ccc(-c2ccccc2NC(=O)C2CCCN(Cc3cccnc3)C2)cc1 (stereo not given)	i
Cc1cc(NCCc2cnccn2)nc(-c2ccccc2O)n1	i
COc1ccc(Cl)cc1-c1ccc2c(c1)C(=O)N1CCN(C(=O)c3ccco3)C[C@H]1C(=O)N2	35µM*
CC1(c2ccccc2)N(Cc2ncccn2)C(=O)OC12CCN(C(=O)Cc1ccc3c(c1)OCO3)CC2 (stereo not given)	i
O=C(NC1CCN(c2nnc3ccccn23)CC1)c1ccc(Cl)s1	25µM*
Cc1cc(C)nc(NC(c2cccs2)c2cc(C)sc2NC(=O)c2ccccc2)n1 (stereo not given)	i
Cc1cc(-c2ccnc(-c3nnc(C)n3-c3ccccc3)c2)ccn1	i
c1cc(-c2nnc([C@H]3CCN(CC4CC4)C3)o2)ccn1	i
Cc1cc(=O)n(CC(=O)Nc2cccc(Cl)c2)c(N2CCc3ccccc3C2)n1	13µM*
COc1ccc(NC(=O)Nc2cccc(-c3ccc(N4CCC(C)CC4)nn3)c2)cc1OC	i
CCNC(=O)N[C@H]1CO[C@H]2[C@@H]1OC[C@H]2OC(=O)Nc1ccc(C(C)=O)cc1	i
c1cnc(N2CC[C@H](c3nnc(-c4ccncc4)o3)C2)nc1	32µM*
O=C(NCc1cccnc1)C1CCc2nnc(-c3ccc(Cl)nc3)n21 (stereo not given)	i
CC(C)n1nc(C(=O)NCCc2cccs2)c2ccccc2c1=O	i
Cc1nc2ccc(Cl)cc2cc1C(=O)N1CCN(C(C)C)CC1	i
COc1nn(C)c2nc(C)c(CCC(=O)NC(C)C(C)C)c(C)c12 (stereo not given)	i
Cc1c(-c2ccccc2)oc2c(C(=O)OCC(=O)NC3CCCC3)cccc2c1=O	i
COc1ccc(C2CC(=O)Nc3c2c(C)nn3-c2ncnc3nc[nH]c23)cc1O (stereo not given)	i
Cc1ccc(C)c(S(=O)(=O)N2CCc3ccccc32)c1	i
Cc1oc2cc(OCCN3CCC(C(N)=O)CC3)ccc2c(=O)c1-c1ccc(Br)cc1	i
O=C(NCCc1ccccc1F)NC1CC1	i
Cc1cn2nc(C(=O)N3CCCCC3)cc2c(N(C)Cc2ccccc2)n1	32µM*
